# Activity calls are given as the source filed them. How the source made its calls: active means hit-call score of the fitted dose curve at least 0.9, where 1 is the maximum; inactive means score below 0.9.
# Read-out: Cytochrome P450 4A22 (Homo sapiens) (UniProt Q5TCH4)
# Test: LTEA_HepaRG_CYP4A22: Life Technologies and Expression Analysis (LTEA) Assay for Cytochrome P450 4A22 (CYP4A22) using HepaRG (AID 2283495)
# Conditions: mRNA level, 48 h; actives raise or lower the signal
# Experimental: LTEA_HepaRG is a cell based, multiplexed-readout assay that uses HepaRG, a human liver cell line, with measurements taken at 48 hours after chemical dosing on a 96-well plate.LTEA_HepaRG_CYP4A22 is one of 102 assay component(s) measured in the LTEA HepaRG cell culture assay. It is a marker of NR mediated metabolism.Data from the assay component LTEA_HepaRG_CYP4A22 was analyzed into 1 endpoint. This assay endpoint, LTEA_HepaRG_CYP4A22, was analyzed with bidirectional fitting relative to DMSO as the negative control and baseline of activity. Using a type of inducible reporter, measures of mRNA induction for gain or loss-of-signal activity can be used to understand regulation of transcription factor activity. To generalize the intended target to other relatable targets, this assay endpoint is annotated to the cyp intended target family, where the subfamily is xenobiotic metabolism.
# A total of 1060 chemcials from the ToxCast library were tested in eight-point concentration-response experiments. Cell culture and cytotoxicity assays were conducted at Thermo Fisher Scientific's Custom Services facility (Madison, WI). A single lot of human HepaRG cells (Thermo Fisher Scientific, Frederick, MD) was used for the cell culture experiments. 96-well format collagen type I coated plates of human HepaRG cells were prepared using established methods. Briefly, cryopreserved HepaRG cells were thawed, plated at a density of approximately 100,000 cells/well in HepaRG Thaw, Plate, and General Purpose media (HPRG770, Thermo Fisher Scientific), and incubated for 48 hours. 0.5% DMSO was selected as vehicle control to balance the requisite need of DMSO in HepaRG cultures to maintain differentiation (for example, baseline metabolism, proportions of hepatocytes vs. cholangiocytes), while enabling further hepatic receptor pathway activation (for example, PXR and CAR) in response to chemical exposure. 48 hours after plating, the culture medium was replaced with HepaRG Serum-Free Incudtion Media. Cells were exposed to each test chemical in duplicate and maintained in CO2 incubators for another 48 hours. Chemical plates were thawed to room temperature and 200x concentrations of treatment groups were prepared. 8-point conentration-reponse curves were made with the highest exposure at 100 uM, followed by half-log dilutions, all in 0.5% DMSO. Each test plate contained variouse controls, induction positive controls (1mM phenobarbital), cytotoxicity positive controls ([…] aflatoxin B1), vehicle controls (0.5% DMSO), and total lysis controls (0.5% DMSO). Cell morphology images were taken using an Essen IncuCyte FLR automated microscope, with six 96-well plates imaged in about 24 minutes. Images were captured and exported and JPEG files. Spent culture media was transfered to black-well plates for the LDH assay, and remaining media was sorted at -80 C for later use. Cells were treated with RLT buffer and frozen until shipped for gene expression analysis. Total RNA was isolated from the cell suspension in 75 uL of Buffer RLT (Qiagen, Germantown, MD 20874) by Quintiles/Expression Analysis (Durham, NC) using a custom isolation procedure. Total RNA from each plate well was transferred to a preamplification plate. Fluidigm's 96.96 Dynamic ArrayTM (Fluidigm, Amsterdam, the Netherlands) technology was used for gene expression analyses by quantitative reverse transcription polymerase chain reaction (qRT-PCR, performed by Quintiles/Expression Analysis, Durham, NC)89. Standard TaqManTM Assays (Applied Biosystems/ThermoFisher Scientific, Foster City, CA) were used to assess the expression of 93 genes selected based on their selectivity and sensitivity to important hepatic receptors known to be modulated by environmental chemicals; importance in human hepatocyte functionality; and hepatotoxicity. […]
Compound,outcome,AC50
[As]#[In],inactive,–
O=C(Nc1ccccc1)c1ccccc1I,inactive,–
C[N+](C)(C)CC1CO1 (stereo not given),inactive,–
CCC12COCN1COC2,inactive,–
O=C1CCCO1,inactive,–
CCCCOC(=O)c1ccccc1C(=O)OCc1ccccc1,inactive,–
OCCOCCO,inactive,–
COC(=O)Nc1nc2ccccc2[nH]1,inactive,–
N#CC(Br)(Br)C(N)=O,inactive,–
c1ccc(C2CO2)cc1 (stereo not given),inactive,–
Nc1cc(Cl)cc(C(=O)O)c1Cl,inactive,–
CCOc1cccc(C2(N3CCN(c4ccccc4)CC3)CCC(C)CC2)c1 (stereo not given),inactive,–
Oc1ccccc1Cl,inactive,–
ClC1=C(Cl)[C@]2(Cl)[C@H]3[C@H]([C@@H]4C=C[C@H]3C4)[C@@]1(Cl)C2(Cl)Cl,–,29.1 µM (active)
CC(C)COC(=O)c1ccccc1C(=O)OCC(C)C,inactive,–
O=[N+]([O-])C(Br)(CO)CO,inactive,–
Cc1ccc(N=C=O)cc1N=C=O,–,50 µM (active)
O=[N+]([O-])c1ccc(Oc2ccc(Cl)cc2Cl)cc1,inactive,–
Cc1cc(N=Nc2ccccc2C)ccc1N,–,4.39 µM (active)
CN(C)c1ccccc1,inactive,–

Compound,outcome,AC50
CCCCCCCCCCCCCN1CC(C)OC(C)C1 (stereo not given),inactive,–
N#CC(Br)Br,inactive,–
CN(C)C(=O)Nc1ccc(Cl)cc1,inactive,–
CCCSC(=O)N(CCC)CCC,inactive,–
Cc1ccc([N+](=O)[O-])cc1,inactive,–
CC(O)CCO (stereo not given),inactive,–
Nc1ccc(Cl)cc1N,–,29.7 µM (active)
Clc1ccc(Cl)c(Cl)c1,inactive,–
Nc1ccc(N=Nc2ccccc2)cc1,–,13.3 µM (active)
c1ccc(N=Nc2ccccc2)cc1,inactive,–
O=C(O)C1C2CCC(O2)C1C(=O)O (stereo not given),–,50 µM (active)
CO[C@@H]1[C@H](OC(=O)NC(=O)CCl)CC[C@]2(CO2)[C@H]1[C@@]1(C)O[C@@H]1CC=C(C)C,inactive,–
[Cl-].[Cl-].[Hg+2],inactive,–
CCCCCCCCOC(=O)c1ccc(C(=O)OCCCCCCCC)c(C(=O)OCCCCCCCC)c1,inactive,–
CC(C)(O)c1cnn2c(-c3ccc(F)c(-c4c(F)cccc4C#N)c3)cnc2n1,–,1.71 µM (active)
Brc1ccc(Oc2ccccc2)cc1,inactive,–
CN(C)[C@@H]1C(=O)C(C(N)=O)=C(O)[C@@]2(O)C(=O)C3=C(O)c4c(O)cccc4[C@@](C)(O)[C@H]3C[C@@H]12,inactive,–
Clc1ccccc1Cl,inactive,–
CCOC(=O)[C@]1(c2ccccc2)Oc2ccccc2[C@@H]1N,–,71.6 µM (active)
ClC1=C(Cl)C2(Cl)C3C(Cl)C=CC3C1(Cl)C2(Cl)Cl (stereo not given),–,13.1 µM (active)

# Reference: PubChem BioAssay (EPA / NIEHS)
